Inconclusive results are not listed. Active and inactive are the calls of the source. Rule for the calls: active = hit-call score of the fitted dose curve at least 0.9, where 1 is the maximum; inconclusive = response in the unintended direction; inactive = score below 0.9. Peptide text beside a SMILES is read from it.

The nature of this assay: ATG_M_06_TRANS: Attagene TRANS-FACTORIAL HepG2 Assay for M06 Transcription Factor (Internal Marker) (AID 2282983). Particulars: HepG2 Attagene TRANS M06 internal marker reporter. The procedure: ATG_TRANS is a cell-based, multiplexed-readout assay that uses HepG2, a human liver cell line, with measurements taken at 24 hours after chemical dosing in a 24-well plate.ATG_M_06_TRANS is one of 30 assay component(s) measured or calculated from the ATG_TRANS assay. It is designed to make measurements of mRNA induction, a form of inducible reporter, as detected with fluorescence intensity signals by Reverse transcription polymerase chain reaction (RT-PCR) and Capillary electrophoresis technology.Data from the assay component ATG_M_06_TRANS was analyzed into 1 assay endpoint. This assay endpoint, ATG_M_06_TRANS, was analyzed in the positive analysis fitting direction relative to DMSO as the negative control and baseline of activity. Using a type of inducible reporter, measures of mRNA for gain-of-signal activity can be used to understand the background control at the transcription factor-level as they relate to the gene . Furthermore, this assay endpoint can be referred to as a secondary readout, because this assay has produced multiple assay endpoints where this one serves a background control function. To generalize the intended target to other relatable targets, this assay endpoint is annotated to the background measurement intended target family, where the subfamily is internal marker.
Human liver HepG2 cells are transiently transfected with multiple reporter transcription units (MRTUs) in 6-well plates using FuGene 6 reagent (Roche; 3 ml FuGene/1 mg DNA). The MRTU constructs are regulated by a cis-regulating element (promoter). […] A major difference between the CIS and TRANS system is that in CIS activities of endogenous TFs are measured, whereas the TRANS assay evaluates changes in activities of exogenous, chimeric NR-Gal4 proteins. […] At the end of 24 hour incubation, total RNA was isolated using TriZol reagent (Invitrogen). The isolated RNA is then reverse-transcribed using oligo(dT) primer and Mo-MLV reverse transcriptase (Invitrogen) with DNAse I (Ambion) treatment for 30 min. The one-tenth of the produced cDNA was amplified by PCR using Taq DNA polymerase (Invitrogen) and two reporter sequence-specific primers. The PCR products were fluorescently labeled by primer extension with 6-arboxyfluorescein (6-FAM) 5'-labeled reporter sequence-specific primer (2 min at 95 C, 20 s at 68 C and 10 min at 72 C) and these products were digested with 5U of HpaI (New England Biolabs) for 2h at 37 C. The fragments were purified using Qiaquick PCR columns (Qiagen), analyzed on an ABI 3130xL genetic analyzer (Applied Biosystems) with peak positions identified by using a set of X-rhodamine (ROX)-labeled MapMarker1000 molecular weight standards (BioVentures). The raw capillary electrophoresis data was processed using Attagraph software (Attagene).
`O=C(Cl)c1c(Cl)c(Cl)c(C(=O)Cl)c(Cl)c1Cl`: the result was inactive. The value for `C[N+](C)(C)CCCNS(=O)(=O)C(F)(F)C(F)(F)C(F)(F)C(F)(F)C(F)(F)C(F)(F)C(F)(F)C(F)(F)F` was “inactive”; that for `N=C1C=CC(=C(c2ccc(N)cc2)c2ccc(N)cc2)C=C1` was “inactive”. The entry for `C=C(C)C1CC=C(C)CC1` (stereo not given) is “inactive”; for `COc1cc(C)ccc1O` it is “inactive”; for `CCC(C)C(=O)OC` (stereo not given) it is “inactive”.

Turning to `Cc1ccc2c(c1)CCCN2`, the result was inactive.

Turning to `Cc1ccc([N+](=O)[O-])cc1N`, the outcome was inactive. `CC(=O)CCC1=C(C)CCCC1(C)C`: the outcome was inactive. Consider `CCC(=O)C1CC(C(C)C)CC=C1C` (stereo not given), for which the compound was classed as inactive.

`CCC1COC(=O)O1` (stereo not given): the result was inactive. The entry for `CC1(C)C(=O)N(CO)C(=O)N1CO` is “inactive”; for `CCCc1ccc(O)c(OC)c1` it is “inactive”; for `Cc1c(C(=O)c2c[nH]n(C)c2=O)ccc(S(C)(=O)=O)c1C1=NOCC1` it is “inactive”. The value for `CCCCCCCC(=O)OCC(COC(=O)CCCCCCC)OC(=O)CCCCCCC` was “inactive”; that for `C=C[C@@]1(C)CC(=O)[C@]2(O)[C@@]3(C)[C@@H](O)CCC(C)(C)[C@@H]3[C@H](O)[C@H](OC(C)=O)[C@@]2(C)O1` was “inactive”. The entry for `CC1CCC(C(C)(C)S)C(=O)C1` (stereo not given) is “inactive”; for `CC(=O)CCC=C(C)C` it is “inactive”.

Regarding `CO[Si](C)(C)OC`, the compound was classed as inactive. The value for `CCCCNS(=O)(=O)c1ccc(C)cc1` was “inactive”; that for `C=CC(=O)NC(C)(C)C` was “inactive”. The entry for `COC(=O)[C@H](Cc1ccccc1)NC(=O)[C@@H](N)CC(=O)O` (H-Asp-Phe-OMe) is “inactive”; for `CCOc1ccc(NC(N)=O)cc1` it is “inactive”. Regarding `CC(C)CO`, the result was inactive.

Turning to `CC(C)C(=O)OCCOc1ccccc1`, the call was inactive. For the compound `CCCCC(CC)COC(=O)/C=C/c1ccc(OC)cc1` (stereo not given), the call was inactive. The entry for `Oc1ccc(/C=C/c2cc(O)cc(O)c2)cc1` is “inactive”; for `CC(C)CCCCCOC(=O)CS` it is “inactive”. Take `CCOB(OCC)OCC`: the result was inactive. The entry for `COc1ccc(C(=O)/C(Br)=C\C(=O)O)cc1` is “inactive”; for `O=C(O)CCCC(=O)O` it is “inactive”.

`CC=C(C)C(C)=O`: the outcome was inactive. With `O=C(OCCc1ccccc1)c1ccccc1`, the compound was classed as inactive. The entry for `CC1CC(=O)CC(C)(C)C1` (stereo not given) is “inactive”; for `O=C1CCCCCCCCCCCN1` it is “inactive”; for `c1ccc(-c2nc3ccccc3[nH]2)cc1` it is “inactive”. Take `CC(=O)OC1CCCCC1`: the outcome was inactive. The value for `Clc1cccnc1` was “inactive”. The entry for `Cc1noc(NS(=O)(=O)c2ccc(N)cc2)c1C` is “inactive”; for `CC(C=O)c1ccccc1` (stereo not given) it is “inactive”.

These data come from PubChem BioAssay (EPA / NIEHS).
